# Measurements reported in PubChem BioAssay (NCI).
# This is part of a sample that, as a whole, favours compounds with a hit. Of some 83,000 tested, about 20% had one in any assay.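 Method: cells in 96-well plates; compound added at one concentration; 48 h incubation; percent growth measured; values under 10 scored active.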 A number with no mark means an inactive call. Active and inactive are the calls of the source.
# System: SK-MEL-28 melanoma
# Assay: NCI-60 one-dose screen, 48 h (100 = growth as untreated, 0 = no growth, -100 = all killed)
# Conditions: 10 µM unless noted
# Protocol: Growth inhibition of the SK-MEL-28 human tumor cell line is measured as a screen for anti-cancer activity. Cells are grown in 96 well plates and exposed to the test compound for 48 hours. Compounds are tested at a single concentration, which is 10^-5 M for most compounds. The reported endpoint is percent growth (GI% or GIPRCNT), where numbers from 0 - 100% represent growth inhibition, and numbers from -100% - 0 represent cell death. For example, a value of 40 represents 60% growth inhibition. A value of 0 means no net growth occurred over the course of the experiment. A value of -40 indicates 40% of cells at the beginning of the experiment died by the end of the experiment. A value of -100 means all cells are dead at the end of the experiment.
# NCI-60 Human Tumor Cell Lines Screen was performed using the standard one-dose NCI protocol, which is described in more detail at https://dtp.cancer.gov/discovery_development/nci-60/default.htm.
# Compounds with GIPRCNT values below 10 were considered active. Activity score was based on GIPRCNT using the following formula: […]
# Score is 0 for GIPRCNT values of 100 or above, 50 for GIPRCNT values of 0, and 100 for GIPRCNT values of -100.
row,SMILES,growth
1,NCCNc1ccc([N+](=O)[O-])cc1,108%
2,Clc1ccc2c(NCCCn3cnc4c(N5CCCC5)nc(Cl)nc43)ccnc2c1,107%
3,O=C1c2c(c3c4cc(F)ccc4oc3c3[nH]c4ccccc4c23)C(=O)N1O,29%
4,CCN1C(=O)N(CC)C2C1NC(=S)N2/N=C/C=C/c1cccs1 (stereo not given),49.2%
5,COc1ccc(-c2cc(-c3ccc(Cl)cc3)c(C#N)c(=O)n2CCCCC(=O)NO)cc1,79.3%
6,COc1cc(/C=N/NC(=O)c2ccc3nc(-c4ccc(Cl)cc4)[nH]c3c2)cc(OC)c1OC,46.5%
7,O=C(Nc1ccccc1C(F)(F)F)C1=NCCCCN1,106%
8,CC(=O)O[C@H]1C[C@@]2(C)[C@@H](C[C@@H](O)[C@H]3[C@@]4(C)CC[C@H](N5CCCC5)[C@@H](C)[C@@H]4CC[C@@]32C)/C1=C(\CCC=C(C)C)C(=O)O,92.9%
9,CN1CCN(Cc2ccc(NC(=O)c3cncc(C#Cc4c(N)ncc5ccccc45)c3)cc2C(F)(F)F)CC1,-83.2% (active)
10,C=C1C(=O)O[C@H]2[C@H]1CC/C(CNC(=O)/C=C/c1cc(OC)c(OC)c(OC)c1)=C\CC[C@@]1(C)O[C@@H]21,-32.7% (active)
11,Cc1nc2cccc(NCc3ccc(C(=O)NO)cc3)c2c(=O)n1-c1ccccc1,35.7%
12,COc1cc(OC)cc(C(=O)Nc2cnc(Nc3ccc(N4CCOCC4)nc3)nc2Oc2ccc(C(F)(F)F)cc2)c1,98.9%
13,O=C1NC(=O)C(=Cc2cc(-c3ccc(Cl)cc3)n(-c3ccccc3)n2)C(=O)N1,98.5%
14,COc1ccc(Nc2nc(Nc3cc(C)[nH]n3)c3cc(OC)c(OC)cc3n2)cc1,-95.9% [20 µM] (active)
15,CCN1CCN(c2cc(C(=O)Nc3cccc(Nc4ccc5c(OC)cccc5n4)c3)cc(C(F)(F)F)c2)CC1,-44.4% (active)
16,Brc1ccc(-c2nn(-c3ccccc3)cc2-c2nn[nH]n2)s1,96.2%
17,CCN=c1sc2c(n1NC(=O)c1cc3ccc1CCc1ccc(cc1)CC3)C(=O)c1ccccc1C2=O,-81.2% (active)
18,COc1cccc(/C=C/C(=O)/C=C(/C=C/c2cccc(OC)c2OC)OB(F)F)c1OC,50.7%
19,C[C@@H]1N=C(c2ccc(Cl)cc2Cl)Nc2nc3ccccn3c2C1=O,60.7%
20,COc1ccc(C(=O)/C=C/c2ccc(C)cc2)cc1S(N)(=O)=O,98.1%

row,SMILES,growth
1,[2H]C([2H])([2H])Oc1ccc(/C=C/C(=O)/C=C(/C=C/c2ccc(OC([2H])([2H])[2H])c(OC([2H])([2H])[2H])c2OC([2H])([2H])[2H])OB(F)F)c(OC([2H])([2H])[2H])c1OC([2H])([2H])[2H],73.3%
2,CC1(C)C2=C(C(=O)N1Cc1ccccc1)C(c1ccco1)N(C(=O)C1CCC1)CCN2 (stereo not given),115%
3,COCCNC(=O)Cc1cc(-c2ccc(Cl)cc2)n(-c2ccccc2)c1C,103%
4,COc1cc(C(=O)c2c(-c3ccccc3)oc3ccccc23)cc(OC)c1O,66%
5,C=CC(=O)Nc1ccc2ncnc(Nc3cccc(NS(=O)(=O)CCC)c3Cl)c2c1,15%
6,CC(C)(C)c1ccc(C(=O)Nc2sc3c(c2C#N)CCC(=O)C3)cc1,28.8%
7,CN(C)C(=O)OCc1ccc2c(Cl)cc(Cl)c(O)c2n1,42.2%
8,CCN1C(=O)N(CC)C2C1NN=c1s/c(=C\c3ccc(F)cc3)c(=O)n12 (stereo not given),63%
9,CCCC1Cc2cc(-n3nc(C)c4c3CC(C)(C)CC4=O)cc(NC3CCC(O)CC3)c2C(=O)N1 (stereo not given),31.5%
10,Cn1cc(-c2csc(-c3cn(C)c4ccc(F)cc34)n2)c2cnccc21,-95.9% (active)
11,Cc1ccc2nc(/C=C/c3ccc(N(C)C)cc3)cc(C)c2c1,48.1%
12,CCN1C(=O)N(CC)C2C1NN=c1s/c(=C\c3ccc([N+](=O)[O-])cc3)c(=O)n12 (stereo not given),64.1%
13,CC(=O)OCCOc1cc(Cl)c(Cl)cc1Cl,113%
14,CS(=O)(=O)Nc1cc(-c2ccc3ncnc(Nc4cccc(Cl)c4)c3c2)cnc1Cl,5.51% (active)
15,CN(CCNc1ccc(C(=N)N)cc1)c1ccc(C(=N)N)cc1,94.8%
16,C/C(=C(\c1ccc(OCCCN(C)C)cc1)c1ccc(OC(=O)Cc2ccccc2)cc1)c1ccc(Cl)cc1,76.4%
17,C=CCNc1nc(O)c(/C=C2\C=Nc3ncccc32)s1,-2.4% (active)
18,O=C(Nc1ncc(Cc2ccc(Cl)cc2)s1)C1=NCCCCN1,108%
19,COc1cc2c(c(OC)c1OC)CCC(c1cccc(C(=O)Nc3ccccc3Br)c1)O2 (stereo not given),94.6%
20,Cn1cc(-c2ccc3c(Nc4cccc(NC(=O)Nc5cccc(F)c5)c4)ncnc3c2)cn1,49.6%
